Laboratory results as given in PubChem BioAssay AID1508600 (Functional Genomics Laboratory (NCATS/FGL), 2020).
Screen size: about 53,000 sequences; about 3,700 (7%) were called active. The full list was thinned out, with actives kept by preference. Unmarked numbers belong to inactive results.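 The calls were made as follows: active = gene knockdowns whose robust z-score for IL-1 alpha signal is at least 2 or at most -2, so actives lie on both sides; inactive = the rest.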

Test: Components of the Cytosolic LPS Sensing Pathway: Gene Identification via Genome-wide siRNA Screen;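 also: robust z of the log signal after scaling to non-targeting control siRNA wells of the plate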
Details: RAW264.7 macrophages, IL-1a HTRF, actives lie on both sides, screened at 100 nM (by protocol), cells primed 5 h with Pam3CSK4 first
Outline: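 Knockdown: 100 nM siRNA, 48h, RAW264.7. Stimulation: Pam3CSK4 5 h, then LipidA via TransIT-TKO 24 h. Output: supernatant IL-1a HTRF, negative-control-normalized, log robust z-score; viability by CellTiter-Glo.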

| Sequence | z-score |
| --- | --- |
| GGAACAUGGCACUUUCGUGTT against Pcdh10 | 0.905 |
| GGAUUUGAGGUUCAUAUAATT against Cdk20 | -2.48 (active) |
| GGCCAUAGUGAAGAAAGAATT against Plaat3 | -0.754 |
| GGAAUAUUGGUUGUGAUGATT against Ralb | -0.197 |
| CCGAAGUCAACUAAACUUATT against Rmc1 | 0.732 |
| GCGCGAUAGAUUUUGUUUATT against Ier5l | -0.427 |
| CCUAUCAUAACGGUGAUAATT against Ddb1 | -0.423 |
| GCAUGCUAGAAGCUAAAAATT against Golga3 | 1.48 |
| GGUGUAGCUGGAAUUGGCATT against Nlrp4b | -0.0207 |
| GGGAGCAAAUUAGAGAAAUTT against Gsk3b | 0.884 |
| GGACUUUGUGAAGGACUCUTT against Gatd1 | -2.56 (active) |
| GGUUUGCUGAGAAAUUAACTT against Btg3 | 0.958 |
| GAUUCAGCAUUAUUUCUGUTT against Olfr980 | 0.524 |
| GGUAAAGCCUUUCAGGAAGTT against Tmem80 | -0.946 |
| GGACGGUAGCCAUAUUAAUTT against Spink2 | -0.385 |
| GGUGAUCCUAAGAAAGUCCTT against Ireb2 | 1.07 |
| GCUUACCCUGACUCCAAUUTT against Dhx33 | -1.76 |
| GGACUUUCUGAUGGACUUGTT against Sapcd1 | 1.59 |
| GGCGUAAACAUGGUGUGCATT against Taok3 | -0.807 |
| GCACUUGUGACUAUAAAGUTT against Celf2 | 0.262 |
| GGAACUAAAUAUCCCUAUGTT against Polr3gl | -1.26 |
| GGAUCUGUUACUCUGAUACTT against Pias4 | 0.847 |

| Sequence | z-score |
| --- | --- |
| GGACAGUUAAUGUUUCUGUTT against Clptm1l | 0.254 |
| GGACGACUGGAAGUUUUCUTT against 5830411N06Rik | 3.95 (active) |
| GGAUCCAGACUUAAGCUUATT against Zgpat | 2.57 (active) |
| GGAAGGUCAUGUGAAUAUCTT against A930002I21Rik | -1.6 |
| GGUUUGAAUGUCACCGGCATT against Defb29 | -1.22 |
| GGACUUAUUUCUUUAAGGATT against Mmp17 | -0.567 |
| GGAAUACCAUGUUACAAUUTT against Reln | 0.816 |
| GGCCUUCCGCAUUUUAUCATT against Zfp729a | 2.43 (active) |
| GGAUGCUUUACCAAAUGAATT against Slc44a3 | 0.147 |
| GGCAAAAAUGAGAAAGAGATT against Hebp2 | -0.643 |
| GGCUGGGAAUUUUACAGUATT against Gpr3 | 3.98 (active) |
| CCAUCUACAAACUUUGGCCTT against Sacs | 0.669 |
| GCUGUUUGACUACAUAAUCTT against Melk | 0.275 |
| GGGAGGGAAUAGUCAAAAATT against Timm17b | 0.909 |
| GGAGACGAGAAACAAACCCTT against Diaph2 | 1.68 |
| GGUCUAAGUCUGAAUGGCCTT against Agrp | 0.539 |
| GCCAAUAAAGUCGGUGAAATT against H2aj | -0.244 |
| CCGAUUUGGGUCAAUUUUATT against Usf3 | -0.047 |
| GGUGAUACCUCUGUCCUGGTT against Exosc5 | -1.17 |
| CGGUUACAGGUGAAAUCCUTT against Sval1 | -1.36 |
| GGAAGAAGUCAGAUGUGGATT against Radil | -0.315 |
| GGGAAUGGAGGUCCAGAUUTT against Spatc1l | -2.33 (active) |

| Sequence | z-score |
| --- | --- |
| CCUGUAUUUUACGAUCUUUTT against Best1 | 0.103 |
| GGGAUCCCUUCUGGAAAAGTT against Dmrtc2 | 0.581 |
| CGACACUCAAUGUGAACUUTT against Grtp1 | -0.881 |
| GGAGACUUGCUAAAUGCCCTT against Fkbp7 | -0.0461 |
| CCCUGAAACAAUGAAUACATT against Serpini1 | 0.325 |
| CCCGCUAUUUGGUGCUAACTT against Amh | 3.21 (active) |
| CCAUGAUCGCUAGUGAAGCTT against Mrpl24 | -0.743 |
| CCAACACGUUGCACAGAGUTT against A830073O21Rik | 0.611 |
| GGAUCCAGAACUAAAAAUCTT against Pcdhga2 | 0.193 |
| GGGCUACUUCCUGACUAAATT against Ube2s | -0.505 |
| GGCUCAGAUCUUUGACUACTT against Pnp | -0.232 |
| GGAUCAAUGUGGUACCUAUTT against Sf3a1 | -2.79 (active) |
| GCGCAGAACCCAGAUGAAGTT against Necap2 | 0.836 |
| GGAAAAUUGGCCAAAAUAATT against Pdcl | -0.0308 |
| GGUUAUAUUAUGUAGCCUATT against Klf17 | 0.332 |
| GGAGCACUAUGAUGAGUUCTT against U2af1 | -0.452 |
| CGGGUGCCGGAAAGUUUAUTT against Klf7 | 2.84 (active) |
| GCUCCUGAUCAAAUAAAGUTT against Ldhb | 0.279 |
| GGAAGGAUCUAAUCUUUUUTT against Vamp2 | 1.56 |
| GGCUUUACGAGGAAAAAGGTT against Pex1 | 2.09 (active) |
| CGGGCUGCUACGAAAAAGUTT against Tspan9 | 0.152 |
| GGUGAUUUCGGGUAACGAGTT against Ddr1 | -2.17 (active) |

| Sequence | z-score |
| --- | --- |
| GCCUAUUGUCAGAAAAGUUTT against Usp4 | -0.385 |
| GCGAUUCGUCUUCGAGUUCTT against Fam161a | 0.483 |
| CCUUUGUAGGAACAAUUUATT against Phlda1 | 0.409 |
| GGUCAAGUCAGUAACUGCATT against Olfr10 | 0.747 |
| GCUCAGUCAUGUGACCGCATT against Fbxl18 | 2.93 (active) |
| GGAGAGUCUCCAGACUUUGTT against Med29 | -0.521 |
| GAUAAUGGUCACUAAAUCUTT against Vmn1r4 | -1.65 |
| GGAAGGACUGUCAAAUGGCTT against Med11 | -0.171 |
| GGAAAUGUACCUGUUUGUUTT against Dnase1l2 | 0.928 |
| GGAGGAUGAGAAAGAAGAGTT against Gja8 | -0.176 |
| GGAGCAGGAGAAAAUUUUGTT against Olfr437 | -0.0124 |
| GGAAUUCUUCAUCCAUGGATT against Olfr570 | -2.66 (active) |
| GCCAAUAGCUCCAGCUUGATT against Olfr668 | 0.534 |
| GGUUCGUAAAAUUAUUAGGTT against Vcl | 1.09 |
| CCACUUUCAACUUUCCGCATT against Fgd5 | -1.94 |
| CGAUUGAUGAAUCUGGUUCTT against Racgap1 | -0.31 |
| CGAUGGCUUGGUUCCAUUUTT against Tcaf3 | -0.0976 |
| CCUCGUAUUUAUACUCAGUTT against Gpr18 | 0.3 |
| AGUGAACAUCGAUCGCAUGTT against Gng8 | 0.937 |
| GCGGUAUCCUAGCUGUGAATT against Brsk1 | -0.0667 |
| GGAAAGGCUCAAUGAGAGCTT against Nipa2 | -3.3 (active) |
| GGGAAGGCACACCAUAGAATT against Zfp369 | 1.11 |

| Sequence | z-score |
| --- | --- |
| GGAAACGAAGAGGAAGAAUTT against Ddit3 | -0.571 |
| GGUUGUGGACACAUCCAAATT against Aacs | 2.08 (active) |
| GGAGAGACCACCCUUUCAGTT against Fahd2a | -0.432 |
| GGCUUCAUUCUUGUCCUCCTT against Reg3b | -0.105 |
| CCACUAUGCUUCUUGGAAUTT against Serpini2 | -0.73 |
| GGAGACUAUCCUCAUUAUUTT against Smarca4 | 0.36 |
| GGUUCUACAGAUGUUUUCUTT against Tnfrsf22 | 3.84 (active) |
| GGUAUUAUGAGACAGGAAGTT against Pax5 | -1.61 |
| GGAAAGCUCAAUUGGUUCGTT against Nup85 | -2.27 (active) |
| GGUAUUUAAUGGAAGCCUGTT against Acp7 | -0.537 |
| GGUCCUAAAAUUUCCUCUUTT against Prdx3 | 0.854 |
| GGAAGAAUUUGACAACCGCTT against Mrps18c | 0.583 |
| GGAGUAGGAACAAAAAUUGTT against Polb | -0.153 |
| GCUCGAAAACUGAGAGUUATT against Pcdhgb1 | 3.32 (active) |
| CCCAGGUGAGACCUUUACCTT against Fndc3b | -1.76 |
| GGAAAUCACUGGUUUUCAATT against Asah2 | 2.88 (active) |
| CGGUAUGAGUAGGAUCUCCTT against Cd83 | -0.577 |
| CCAAUUUGUCAAAACAAUCTT against Slit2 | 0.681 |
| GGAGCUAGACAAAACUAAATT against Vmn2r81 | -0.882 |
| GGCCUCUAUCUUCCAACAATT against Tent4a | -2.06 (active) |
